Data on 5 molecules can be found in PubChem BioAssay.

Experiment [1] is described as follows: yeast TOR pathway RPL19A-GFP modulators, primary screen, cell-based, S. cerevisiae, multiplex flow cytometry (AID 1862; in the data active = percent of DMSO control GFP below about 86%;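 note: lower values mimic rapamycin by blocking the RPL19A rise seen in DMSO cells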). The note with it: S. cerevisiae RPL19A-GFP strain, flow cytometry fluorescence, 3 h; at 10 µM; stronger effect = lower value. (In flow cytometry, cells or beads pass a laser one at a time.)
Experiment [2] is described as follows: modulators of MEP2-GFP levels in yeast, primary screen, S. cerevisiae, multiplex flow cytometry (AID 1867;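 active = GFP response, as percent of the DMSO control, above the screen-wide mean plus 3 SD, about 139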;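 note: median GFP channel fluorescence of barcode-gated MEP2-GFP cells measured by flow cytometry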). To be noted: S. cerevisiae MEP2-GFP strain, 3 h, at 10 µM, stronger effect = higher value, 100% means same as DMSO wells.
The nature of experiment [3]: modulators of CIT2-GFP expression in yeast, primary screen, S. cerevisiae, GFP fusion, multiplex flow cytometry (AID 1870;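 active = percent response above a set limit, the screen-wide mean plus 3 SD, cut at about 130% in these data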;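 note: barcoded CIT2-GFP strain pooled with four other GFP strains with rapamycin as positive control; median GFP fluorescence per well over plate mean of DMSO wells so 100% = DMSO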). The note with it: 3 h, at 10 µM, stronger effect = higher value.
Experiment [4] in a line: modulators of LAP4-GFP expression in yeast, primary screen, S. cerevisiae, multiplex flow cytometry (AID 1873;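 active = GFP signal, as percent of the solvent control, above the screen mean plus 3 SD, about 149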). The note with it: 3 h, at 10 µM, stronger effect = higher value.
Experiment [5] is described as follows: modulators of AGP1-GFP expression in yeast TOR pathway, primary screen, cell-based, multiplex flow cytometry, S. cerevisiae (AID 1887;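 active = GFP signal above the screen-wide mean plus 3 SD, that is over about 124.5% of the solvent control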;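 note: AGP1-GFP fusion strain of S. cerevisiae within a five-strain barcoded multiplex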). To be noted: 3 h, at 10 µM, stronger effect = higher value.
Experiment [6] in a line: inhibitors of CD8+ T cell-vesicle binding, pilot screen, LFA-1/ICAM-1 modulator project, MLPCN validation set, flow cytometry (AID 2523;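 active = response below a set limit, under 55% cells CD8-positive and vesicle-bound, and CD8 cells' 90th-percentile brightness under 279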;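 for vesicle binding response: mean PE anti-B7-1 fluorescence of CD8+ cells relative to row control; 100% = QL9-loaded vesicles with DMSO vehicle in the same plate row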). The note with it: 2C mouse CD8+ T cells, at 7 µM, stronger effect = lower value; double positive events: measured here: CD8+/vesicle+ event percentage.
Experiment [7] has as its target Integrin beta-1 (Homo sapiens) + Integrin alpha-4 (Homo sapiens) (UniProt P13612+P05556). The experiment is described as follows: inhibition of HUTS-21 binding to VLA-4, pilot screen, VLA-4 allosteric modulator project, U937 cells, HUTS-21 mAb, flow cytometry, validation set (AID 2674;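 active = inhibition above 50%, about 3 SD of the validation set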;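 note: antibody binding induced by the VLA-4 ligand LDV present at three times its Kd; 0% = LDV ligand with antibody and no compound and 100% = antibody without LDV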). The note with it: HUTS-21 LIBS mAb binding, at 6.7 µM, stronger effect = higher value, binding induced by LDV ligand.

Experiment [8] can be described thus: superoxide lowering in aged yeast cells, pilot screen, validation compound set (AID 2706;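 active = superoxide response below 65% of plate, a cut near 3 SD across the whole screen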;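 note: yeast exposed to compound for one week at 30 degrees C before staining; 100% = mean of all compound wells on the same plate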). To be noted: S. cerevisiae aging, superoxide DHE fluorescence; at 10 µM; stronger effect = lower value.
Experiment [9] has as its target Beta-adrenergic receptor kinase 1 (Homo sapiens) (UniProt P25098). The experiment is described as follows: GRK2 binders displacing RNA aptamer, biochemical, validation, human GRK2, bead flow cytometry (AID 488806;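 active = aptamer binding inhibition above 30%, about 3 SD of noise from non-fluorescent compounds; inactive = inhibition at or below 30%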). To be noted: bead-bound GRK2, FAM-aptamer displacement, at 10 µM, stronger effect = higher value.
Experiment [10] addresses Beta-2 adrenergic receptor (Homo sapiens) (UniProt P07550). Put plainly: beta2AR agonists driving receptor internalization, pilot screen, cell-based, FAP fluorogen, flow cytometry, validation set (AID 504459;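 active = percent response above 42, roughly 3 SD of non-fluorescent test compounds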;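 note: agonist-driven loss of surface beta2AR via internalization measured by FAP dye flow cytometry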). The note with it: Am2.2-beta2AR cells, FAP surface receptor flow cytometry; at 10 µM; stronger effect = higher value.
The target of experiment [11] is AP-2 complex subunit beta (Homo sapiens) (UniProt P63010). The experiment is described as follows: inhibitors of arrestin peptide binding to AP2, pilot screen, biochemical, validation set, GST-AP2 beads, flow cytometry (AID 504541;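 active = inhibition above 54%, about 3 SD of non-fluorescent compounds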;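 note: AP2 carries R879A mutation and is captured from E. coli lysate; bead-bound FITC arrestin peptide fluorescence measuring arrestin peptide binding to AP2; 0% = DMSO wells and 100% = excess unlabeled arrestin peptide control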). To be noted: FITC arrestin peptide, at 10 µM, stronger effect = higher value, AP2 beta2 appendage fragment, R879A mutant.
Sequence of AP-2 complex subunit beta (Homo sapiens) (P63010 whole entry, looked up, the tested form may be a part, one chain of several): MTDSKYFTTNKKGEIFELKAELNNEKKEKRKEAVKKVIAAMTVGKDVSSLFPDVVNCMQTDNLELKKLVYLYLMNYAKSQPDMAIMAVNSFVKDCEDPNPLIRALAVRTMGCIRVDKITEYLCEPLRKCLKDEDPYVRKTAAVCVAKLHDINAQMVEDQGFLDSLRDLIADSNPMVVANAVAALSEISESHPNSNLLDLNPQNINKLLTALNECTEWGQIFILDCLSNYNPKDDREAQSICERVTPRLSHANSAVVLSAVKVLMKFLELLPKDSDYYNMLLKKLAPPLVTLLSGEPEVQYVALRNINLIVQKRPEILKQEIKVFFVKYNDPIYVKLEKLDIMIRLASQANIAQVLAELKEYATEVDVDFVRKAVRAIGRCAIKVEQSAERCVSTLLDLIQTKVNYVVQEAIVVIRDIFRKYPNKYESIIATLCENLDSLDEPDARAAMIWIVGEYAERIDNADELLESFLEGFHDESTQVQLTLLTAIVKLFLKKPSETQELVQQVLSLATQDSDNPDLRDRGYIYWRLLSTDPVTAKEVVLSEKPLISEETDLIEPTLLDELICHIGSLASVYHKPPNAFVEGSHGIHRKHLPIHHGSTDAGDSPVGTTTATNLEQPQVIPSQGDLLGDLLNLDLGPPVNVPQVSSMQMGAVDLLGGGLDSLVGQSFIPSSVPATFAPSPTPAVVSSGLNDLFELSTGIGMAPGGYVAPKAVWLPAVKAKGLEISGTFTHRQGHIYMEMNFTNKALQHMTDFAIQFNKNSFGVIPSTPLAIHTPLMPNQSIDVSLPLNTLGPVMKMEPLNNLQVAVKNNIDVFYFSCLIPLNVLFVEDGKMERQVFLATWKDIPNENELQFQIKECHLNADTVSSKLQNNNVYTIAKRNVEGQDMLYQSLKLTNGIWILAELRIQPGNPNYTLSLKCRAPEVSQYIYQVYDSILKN
Experiment [12] in a line: yeast V-ATPase proton transport modulators, S. cerevisiae, pHLuorin, HTS validation (AID 504600; in the data active = response above about 15%;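 note: plate controls were DMSO for no effect and reference compound for full effect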). To be noted: S. cerevisiae pHLuorin cytosolic pH, at 10 µM, stronger effect = higher value.
For experiment [13], the system named is anti-desmoglein-3 scFv antibody binding to human DSG3. The experiment is described as follows: inhibitors of anti-DSG3 scFv binding to DSG3, pilot screen, biochemical, validation compound set, bead-based, flow cytometry (AID 588368;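 active = binding below the plate cutoff, the plate median minus 3 SD, with a reading above zero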;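 note: signal is the median channel fluorescence of bead-bound GFP antibody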). To be noted: Protein G beads, DSG3-Fc, scFv-GFP binding, at 10 µM, stronger effect = lower value.
A short description of experiment [14]: inhibitors of fungal efflux pumps CDR1, CDR2, MDR1, pilot screen, validation compound set, multiplex, phenotypic (AID 588506;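 active = efflux inhibition above 0.42, the validation set average plus 4 SD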;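 note: Nile Red retained in cells so higher fluorescence means more efflux inhibition; 0 = negative control wells and 1 = enniatin B 25 µM full block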). The note with it: S. cerevisiae pump-expressing triplex, Nile Red efflux flow cytometry; at 10 µM; stronger effect = higher value; the pumps come from Candida albicans.
Experiment [15] concerns the target ATP-binding cassette sub-family B member 6 (Homo sapiens) (UniProt Q9NP58). Put plainly: ABCB6 transporter inhibitors, pilot screen, K562-ABCB6 cells, flow cytometry, validation set (AID 588550;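 active = inhibition above the screen-wide mean plus 3 SD, about 51%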;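 note: 0% = DMSO wells and 100% = benzethonium chloride 70 µM positive control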). To be noted: K562-ABCB6 porphyrin accumulation, 1 h, at 10 µM, stronger effect = higher value.
Experiment [16] can be described thus: promoters of myeloid differentiation in arrested cells, primary screen, cell-based, GFP/MAC1 double positive, flow cytometry, validation set (AID 588685).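 Note: compound exposure lasts four days before antibody staining and flow analysis; 0% = DMSO wells and 100% = 5 µM fulvestrant positive control.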 To be noted: ER-HoxA9 marrow cells, stronger effect = higher value, normalized: vehicle 0, fulvestrant 100.

Where “and” joins values, the source holds several entries; their conditions need not be identical. Equal entries are not always repeated. Results filed as inconclusive are left out. Calls of active or inactive are those of the source.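 Rule for the calls, unless noted: active = differentiation response of at least 50%, scaled between solvent and reference control, from cells with both markers; inactive = the rest.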

Sequence of Beta-2 adrenergic receptor (Homo sapiens) (P07550 whole entry, looked up): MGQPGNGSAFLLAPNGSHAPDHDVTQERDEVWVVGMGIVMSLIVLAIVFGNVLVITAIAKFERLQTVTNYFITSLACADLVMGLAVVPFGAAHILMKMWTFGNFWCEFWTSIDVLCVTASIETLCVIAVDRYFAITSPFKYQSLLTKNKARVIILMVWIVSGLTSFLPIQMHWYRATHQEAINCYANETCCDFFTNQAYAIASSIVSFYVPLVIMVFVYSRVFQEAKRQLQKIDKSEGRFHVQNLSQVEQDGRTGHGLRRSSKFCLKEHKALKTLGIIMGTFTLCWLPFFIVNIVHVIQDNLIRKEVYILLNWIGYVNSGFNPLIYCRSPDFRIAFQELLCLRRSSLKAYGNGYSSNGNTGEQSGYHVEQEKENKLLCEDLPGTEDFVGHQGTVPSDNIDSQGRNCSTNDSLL
Sequence of ATP-binding cassette sub-family B member 6 (Homo sapiens) (Q9NP58 whole entry, looked up): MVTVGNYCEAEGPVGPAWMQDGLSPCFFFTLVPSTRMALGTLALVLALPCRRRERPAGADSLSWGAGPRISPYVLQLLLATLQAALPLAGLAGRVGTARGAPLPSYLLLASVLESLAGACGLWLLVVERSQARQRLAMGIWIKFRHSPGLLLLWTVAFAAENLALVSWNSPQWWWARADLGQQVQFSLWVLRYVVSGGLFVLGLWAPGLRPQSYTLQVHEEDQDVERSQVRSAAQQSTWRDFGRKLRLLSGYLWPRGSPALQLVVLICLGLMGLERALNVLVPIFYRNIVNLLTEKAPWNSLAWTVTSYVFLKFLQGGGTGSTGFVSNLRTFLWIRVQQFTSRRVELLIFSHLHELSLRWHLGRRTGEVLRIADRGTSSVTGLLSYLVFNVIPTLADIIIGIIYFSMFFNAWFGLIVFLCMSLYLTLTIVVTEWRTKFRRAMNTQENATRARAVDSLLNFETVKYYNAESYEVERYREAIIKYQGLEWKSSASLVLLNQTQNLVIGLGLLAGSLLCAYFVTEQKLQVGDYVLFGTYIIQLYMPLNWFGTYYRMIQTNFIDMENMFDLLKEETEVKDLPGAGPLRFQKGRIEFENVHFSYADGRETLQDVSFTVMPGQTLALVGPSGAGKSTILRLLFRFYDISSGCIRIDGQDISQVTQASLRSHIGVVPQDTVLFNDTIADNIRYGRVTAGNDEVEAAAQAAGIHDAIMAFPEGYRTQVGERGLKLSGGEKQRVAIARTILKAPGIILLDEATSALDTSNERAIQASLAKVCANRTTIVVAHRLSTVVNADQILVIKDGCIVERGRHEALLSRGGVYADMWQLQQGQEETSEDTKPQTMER
Sequence of Beta-adrenergic receptor kinase 1 (Homo sapiens) (P25098 whole entry, looked up): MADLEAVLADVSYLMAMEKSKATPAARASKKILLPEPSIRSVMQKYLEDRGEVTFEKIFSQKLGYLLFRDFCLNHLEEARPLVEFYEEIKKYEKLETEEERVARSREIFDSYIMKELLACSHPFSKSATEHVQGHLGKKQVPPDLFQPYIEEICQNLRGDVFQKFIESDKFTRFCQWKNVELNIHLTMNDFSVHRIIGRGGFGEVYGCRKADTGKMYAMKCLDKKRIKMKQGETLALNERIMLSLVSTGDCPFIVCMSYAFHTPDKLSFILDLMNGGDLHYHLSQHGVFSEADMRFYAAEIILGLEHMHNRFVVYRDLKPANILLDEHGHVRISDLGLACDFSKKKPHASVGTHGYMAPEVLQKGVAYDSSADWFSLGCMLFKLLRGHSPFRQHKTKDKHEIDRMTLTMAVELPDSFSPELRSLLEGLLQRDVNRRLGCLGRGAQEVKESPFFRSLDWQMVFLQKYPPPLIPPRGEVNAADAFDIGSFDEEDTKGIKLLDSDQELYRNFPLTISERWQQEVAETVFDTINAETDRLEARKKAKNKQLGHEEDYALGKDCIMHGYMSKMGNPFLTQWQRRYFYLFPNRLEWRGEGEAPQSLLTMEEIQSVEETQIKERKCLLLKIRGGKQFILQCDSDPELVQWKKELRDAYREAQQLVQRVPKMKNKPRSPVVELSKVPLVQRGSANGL
Sequence of Integrin beta-1 (Homo sapiens) + Integrin alpha-4 (Homo sapiens) (P05556 whole entry, looked up): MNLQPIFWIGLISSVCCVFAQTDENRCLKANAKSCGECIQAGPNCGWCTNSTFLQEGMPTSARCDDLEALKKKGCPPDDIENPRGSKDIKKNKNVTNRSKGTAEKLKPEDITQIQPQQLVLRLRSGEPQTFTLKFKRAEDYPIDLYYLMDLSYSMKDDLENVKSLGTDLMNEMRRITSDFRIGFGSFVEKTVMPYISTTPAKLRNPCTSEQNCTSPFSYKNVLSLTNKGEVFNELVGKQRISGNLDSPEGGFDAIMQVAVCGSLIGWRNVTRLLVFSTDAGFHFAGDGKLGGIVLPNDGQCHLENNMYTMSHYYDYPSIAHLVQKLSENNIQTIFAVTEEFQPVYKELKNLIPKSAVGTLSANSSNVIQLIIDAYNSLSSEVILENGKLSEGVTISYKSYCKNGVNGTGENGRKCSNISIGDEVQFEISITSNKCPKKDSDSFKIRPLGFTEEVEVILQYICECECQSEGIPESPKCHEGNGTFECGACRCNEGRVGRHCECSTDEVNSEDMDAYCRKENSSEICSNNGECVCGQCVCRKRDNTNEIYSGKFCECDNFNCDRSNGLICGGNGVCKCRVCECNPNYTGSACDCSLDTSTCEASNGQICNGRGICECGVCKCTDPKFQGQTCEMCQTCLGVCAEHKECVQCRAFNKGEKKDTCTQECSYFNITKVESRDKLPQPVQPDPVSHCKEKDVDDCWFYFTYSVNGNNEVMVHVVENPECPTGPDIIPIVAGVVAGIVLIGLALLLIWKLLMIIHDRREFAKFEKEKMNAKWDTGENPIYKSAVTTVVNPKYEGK
Sequence of Integrin beta-1 (Homo sapiens) + Integrin alpha-4 (Homo sapiens) (P13612 whole entry, looked up): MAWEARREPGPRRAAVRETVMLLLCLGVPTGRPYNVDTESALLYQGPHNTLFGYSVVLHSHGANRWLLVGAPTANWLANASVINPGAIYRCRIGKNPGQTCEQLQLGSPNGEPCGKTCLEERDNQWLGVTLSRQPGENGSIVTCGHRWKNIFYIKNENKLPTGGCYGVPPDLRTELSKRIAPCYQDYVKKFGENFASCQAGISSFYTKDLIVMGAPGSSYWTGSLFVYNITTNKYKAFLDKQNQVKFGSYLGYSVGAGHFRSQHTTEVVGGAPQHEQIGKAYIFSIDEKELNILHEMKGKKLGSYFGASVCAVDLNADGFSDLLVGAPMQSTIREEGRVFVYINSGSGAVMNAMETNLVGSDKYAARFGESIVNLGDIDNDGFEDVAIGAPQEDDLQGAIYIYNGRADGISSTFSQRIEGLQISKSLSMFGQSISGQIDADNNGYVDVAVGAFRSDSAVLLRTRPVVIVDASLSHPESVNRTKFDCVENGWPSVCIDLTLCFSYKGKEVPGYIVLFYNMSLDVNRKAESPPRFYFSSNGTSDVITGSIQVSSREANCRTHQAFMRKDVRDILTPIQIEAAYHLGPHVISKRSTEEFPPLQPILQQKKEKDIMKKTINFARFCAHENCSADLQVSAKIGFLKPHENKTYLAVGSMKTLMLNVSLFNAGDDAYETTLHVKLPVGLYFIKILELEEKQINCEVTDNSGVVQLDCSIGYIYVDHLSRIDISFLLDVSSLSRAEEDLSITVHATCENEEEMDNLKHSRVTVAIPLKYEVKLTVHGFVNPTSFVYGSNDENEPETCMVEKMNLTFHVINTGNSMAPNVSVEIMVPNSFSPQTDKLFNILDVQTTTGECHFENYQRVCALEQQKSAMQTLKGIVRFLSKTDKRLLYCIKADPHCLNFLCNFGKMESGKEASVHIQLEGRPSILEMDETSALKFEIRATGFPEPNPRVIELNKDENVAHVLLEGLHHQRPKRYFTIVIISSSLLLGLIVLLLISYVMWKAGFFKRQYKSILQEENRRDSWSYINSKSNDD

As usually defined, the inhibition is the change of the read-out against control, counted positive when it falls. Take `Cc1cccc(C)c1NC(=O)C1CCCCN1C` (stereo not given): the percent of DMSO control GFP in [1] was 102% (inactive). Further, the results for the GFP response vs DMSO in experiment [2] and in experiment [4] were 104% (inactive) and 90.1% (inactive), respectively. The percent response of DMSO control in [3] was 97.8% (inactive). Further, in [5], the GFP response, % of DMSO was 97% (inactive). This molecule showed a double positive events in experiment [6] of 62.6%. Further, the vesicle binding response in experiment [6] was 92.5% (inactive). For the same molecule, the inhibition in experiment [7] is -4.6% (inactive); in [11] it was 15.4% (inactive); in [15] it was 1% (inactive). For the same molecule, the superoxide response (% of plate) in experiment [8] was 104% (inactive). In addition, in experiment [9], the aptamer binding inhibition is 5% (inactive). Moreover, the response in [10] was 10.4% (inactive); in experiment [12], 0.17% (inactive). Further, in [13], the binding (% of control) was 98.2% (inactive). Besides, the efflux inhibition (fraction of control) in [14] is -0.01 (inactive). Further, the differentiation response in [16] was -1.71% (inactive).

Regarding `O=C1NC(=O)C(c2ccccc2)(c2ccccc2)N1`, the percent of DMSO control GFP in experiment [1] is 102% (inactive). In addition, the GFP response vs DMSO in experiment [2] is 107% (inactive); in experiment [4], 93.3% (inactive). For the same molecule, the percent response of DMSO control in experiment [3] was 93.9% (inactive). In experiment [5], the GFP response, % of DMSO was 99.6% (inactive). For the same molecule, the double positive events in experiment [6] is 58.7% and 60.5%. Also, in experiment [6], the vesicle binding response is 114% (inactive) and 142% (inactive). In addition, the inhibition was 20.4% (inactive) and -2.11% (inactive) in experiment [7]; 1.12% (inactive) and -5.85% (inactive) in [11]; 11% (inactive) and 12% (inactive) in experiment [15]. Further, in experiment [8], the superoxide response (% of plate) was 102% (inactive) and 98.5% (inactive). In addition, the aptamer binding inhibition in [9] was -2% (inactive) and 2% (inactive). Besides, the response is 5.51% (inactive) in [10]; 8.2% (inactive) and -0.2% (inactive) in experiment [12]. Besides, in experiment [13], the binding (% of control) is 97% (inactive) and 99.3% (inactive). In experiment [14], the efflux inhibition (fraction of control) is -0.44 (inactive) and 0.29 (inactive). In experiment [16], the differentiation response is -0.18% (inactive) and -8.27% (inactive).

For `CCC[C@@H]1C[C@@H](C(=O)N[C@H]([C@@H](C)O)[C@H]2O[C@H](SC)[C@H](O)[C@@H](O)C2O)N(C)C1` (stereo not given in full), the percent of DMSO control GFP in experiment [1] was 92.8% (inactive). Also, the GFP response vs DMSO is 120% (inactive) in experiment [2] and 80.9% (inactive) in [4]. Besides, the percent response of DMSO control in experiment [3] was 97.9% (inactive). Besides, the GFP response, % of DMSO in experiment [5] was 90.1% (inactive). In addition, in experiment [6], the double positive events is 66.2%. Moreover, in experiment [6], the vesicle binding response was 177% (inactive). Further, the figures for the inhibition in experiment [7], in experiment [11] and in experiment [15] were 3.55% (inactive), -1.72% (inactive) and 10% (inactive), respectively. In experiment [8], the superoxide response (% of plate) is 99.1% (inactive). Moreover, the aptamer binding inhibition in [9] was 5% (inactive). The response in experiment [10] is -3.92% (inactive); in experiment [12], 3.43% (inactive). Also, in experiment [13], the binding (% of control) was 106% (inactive). Further, the efflux inhibition (fraction of control) in experiment [14] was -0.17 (inactive). Also, the differentiation response in [16] is -4.09% (inactive).

As to `Cc1c(O)c(=O)ccn1C`, in experiment [1], the percent of DMSO control GFP is 90.4% (inactive). The results for the GFP response vs DMSO in [2] and in experiment [4] were 121% (inactive) and 76.5% (inactive), respectively. The percent response of DMSO control in experiment [3] was 103% (inactive). Besides, the GFP response, % of DMSO in [5] is 95.4% (inactive). Besides, the double positive events in experiment [6] was found to be 64.3%. In experiment [6], the vesicle binding response was 412% (inactive). Besides, the inhibition is 6.46% (inactive) in experiment [7], -9.42% (inactive) in experiment [11] and 9% (inactive) in experiment [15]. In experiment [8], the superoxide response (% of plate) is 99.1% (inactive). Besides, the aptamer binding inhibition in experiment [9] is 1% (inactive). Further, the response was -11.3% (inactive) in experiment [10] and 3.11% (inactive) in experiment [12]. In addition, in experiment [13], the binding (% of control) is 102% (inactive). The efflux inhibition (fraction of control) in [14] was 0.27 (inactive). Also, the differentiation response in experiment [16] was -3.28% (inactive).

In the case of `COc1ccc(CN(CCC(c2ccccc2)c2ccc(OC(C)C)cc2)C(=O)CCl)cc1OC` (stereo not given), the percent of DMSO control GFP in experiment [1] is 101% (inactive). Also, the GFP response vs DMSO in experiment [2] is 98.3% (inactive); in experiment [4], 98% (inactive). Also, the percent response of DMSO control in experiment [3] is 107% (inactive). Also, the GFP response, % of DMSO in [5] is 99.7% (inactive). Further, the double positive events in experiment [6] came out at 65.9%. Besides, the vesicle binding response in [6] is 249% (inactive). In addition, the inhibition was -3.57% (inactive) in [7], -14.7% (inactive) in experiment [11] and 6% (inactive) in experiment [15]. Also, the superoxide response (% of plate) in experiment [8] is 94.5% (inactive). For the same molecule, the aptamer binding inhibition in experiment [9] is 4% (inactive). For the same molecule, the results for the response in experiment [10] and in experiment [12] were -6.05% (inactive) and 0.92% (inactive), respectively. Also, the binding (% of control) in experiment [13] is 93% (inactive). Moreover, the efflux inhibition (fraction of control) in experiment [14] was -0.2 (inactive). Further, in [16], the differentiation response is 13.9% (inactive).
